A word on the AC50: it is the midpoint of the concentration-response curve, whichever way the signal moves.

Inconclusive results are not listed. The source made the active and inactive calls. The calls were made as follows, unless noted: active = hit-call score of the fitted dose curve at least 0.9, where 1 is the maximum; inactive = score below 0.9.

Drawing on PubChem BioAssay (EPA / NIEHS), this text covers outcome and AC50 for 1 compound.

Experiment [1] can be described thus: Tanguay_ZF_120hpf_ActivityScore_legacy: (Legacy) Oregon State University Tanguay Lab 120 Hour Post-fertilization zebrafish Assay Score for Activity (AID 2283742; active = hit-call score of the fitted dose curve at least 0.9, where 1 is the maximum). In outline: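 Binary scoring of mortality and morphology by brightfield at 24 and 120 hpf, summarised into one activity score from 18 components relative to DMSO. Wild-type Tropical 5D zebrafish, chorion removed at 4 hpf, static exposure 6–120 hpf, 28 °C.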

Experiment [2] can be described thus: ACEA_ER_AUC_viability: ACEA Biosciences xCELLigence Real-Time Cell Analysis on Estrogen Receptor Agonism for Viability (AID 2283782; active = hit-call score of the fitted dose curve at least 0.9, where 1 is the maximum;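 also: hit means loss of impedance signal meaning reduced cell growth or viability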). In outline: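 Viability endpoint: reduced impedance area under the curve relative to DMSO, recorded by real-time electrode sensing over ~80 h of continuous exposure. Duplicate plates of T47D in hormone-depleted medium; eight concentrations, 1:4 dilutions, 100 uM maximum.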

Experiment [3] is described as follows: STM_H9_NormalizedViability: Cytotoxicity Assessment at 120 hours in the Stemina devTOX quickPredict H9 human embryonic stem cell (hESC)-based Assay (AID 2283784; active = hit-call score of the fitted dose curve at least 0.9, where 1 is the maximum). In outline:
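CellTiter-Fluor RFU, background-subtracted, expressed relative to 0.1% DMSO neutral control by plate. Pluripotent H9 cells; treatment with daily re-dosing. Plates carried 1uM methotrexate (positive) and 5 nM methotrexate (negative) references.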

A short description of experiment [4]: CCTE_Shafer_MEA_acute_spike_number: CCTE's Neural Acute Assay for Total Number of Spikes, Shafer Lab (AID 2284008). In outline: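 Rat primary cortical neurons on 48-well MEA plates, DIV 13 or 15, at 37 C. 40 min baseline then 40 min with compound (0.03-40 uM); spikes detected at 8x rms noise, expressed as percent change from baseline.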
Experiment [5] is described as follows: CCTE_Shafer_MEA_acute_firing_rate_mean: CCTE's Neural Acute Assay for Mean Firing Rate, Shafer Lab (AID 2284009).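 Also: analyzed for loss of signal so actives lower firing rate relative to DMSO.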 The method, boiled down: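 Primary rat cortical neurons on 16-electrode MEA wells were exposed on DIV 13 or 15 to compound (0.03-40 uM). Spike counts per recording time, averaged over electrodes, were compared between 40-min baseline and 40-min post-exposure recordings as percent change.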

A short description of experiment [6]: CCTE_Harrill_HTTr_Viability_MCF7: CCTE's 6-hour Cell Viability Assessment for the High-Throughput Transcriptomics (HTTr) Platform, in MCF-7 cells cultured in DMEM + 10% fetal bovine serum, Harrill Lab (AID 2284010). In outline: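 PI exclusion, high-content imaging; 8-pt dilution series, 6 h exposure; bidirectional fit vs DMSO (neg. ctrl/baseline); gain of signal = loss of membrane integrity.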

A short description of experiment [7]: CCTE_Harrill_HTTr_Apoptosis_MCF7: CCTE's 6-hour Apoptosis Assessment for the High-Throughput Transcriptomics (HTTr) Platform, in MCF-7 cells cultured in DMEM + 10% fetal bovine serum, Harrill Lab (AID 2284011). In outline:
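MCF-7 cells in DMEM + 10% FBS exposed 6 h to chemicals over an eight-point dilution series. Caspase-3/7 activation imaged by high-content CellEvent Green staining; fitted bidirectionally versus DMSO.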

Experiment [8] can be described thus: CCTE_Shafer_MEA_acute_burst_number: CCTE's Neural Acute Assay for Single-Electrode Bursts, Shafer Lab (AID 2284013). In outline:
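Primary rat cortical neurons on 16-electrode MEA wells, DIV 13 or 15, exposed to compound (0.03-40 uM; ≥3 wells); 40-min recordings at 37 C before and after treatment. Burst count expressed as percent change from baseline, DMSO as negative control.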

Experiment [9] is described as follows: CCTE_Shafer_MEA_acute_burst_duration_mean: CCTE's Neural Acute Assay for Mean Burst Duration, Shafer Lab (AID 2284014).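 Also: hits are decreases in mean burst duration relative to DMSO controls.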 The method, boiled down: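 Mean burst duration was compared between a 40 min baseline and a 40 min recording in the presence of compound (0.03-40 uM, 37 C), giving percent change per well. Cultures were rat cortical neurons at DIV 13 or 15; wells needed ≥10 active electrodes.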

The nature of experiment [10]: CCTE_Shafer_MEA_acute_per_burst_spike_number_mean: CCTE's Neural Acute Assay for Average Number of Spikes Per Burst, Shafer Lab (AID 2284015).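 Also: hits are decreases in mean spikes per burst versus baseline.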 The method, boiled down:
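Primary rat cortical neurons on 48-well MEA plates, treated on DIV 13 or 15 at 0.03-40 uM. Spontaneous activity recorded 40 min before and 40 min after compound at 37 C; percent change in mean spikes per single-electrode burst per well, fitted in the loss direction versus DMSO.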

Experiment [11] is described as follows: CCTE_Shafer_MEA_acute_interburst_interval_mean: CCTE's Neural Acute Assay for Mean Interburst Interval, Shafer Lab (AID 2284016).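 Also: percent change of mean interburst interval versus each well's own pre-dose baseline; curves fitted for decrease in interburst interval relative to DMSO.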 In outline: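 Primary rat cortical neurons on 16-electrode MEA wells were recorded 40 min at baseline on DIV 13 or 15, then 40 min after compound (0.03-40 uM), at 37 C. Value is percent change in mean interburst interval per well, DMSO as negative control.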

Experiment [12] in a line: CCTE_Shafer_MEA_acute_burst_percentage_mean: CCTE's Neural Acute Assay for Percentage of Spikes in a Burst, Shafer Lab (AID 2284017). In outline:
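Primary rat cortical neurons on 16-electrode MEA wells; 40 min baseline recorded at DIV 13 or 15, then 40 min after compound (0.03-40 uM) at 37 C. Well-mean fraction of spikes in single-electrode bursts; percent change from baseline, DMSO as negative control.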

The nature of experiment [13]: CCTE_Shafer_MEA_acute_burst_percentage_std: CCTE's Neural Acute Assay for Standard Deviation of Burst Percentage, Shafer Lab (AID 2284018).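 Also: fitted in the negative direction so actives lower burst percentage SD.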 In outline: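 Value is percent change from baseline in the across-electrode SD of spikes-in-bursts percentage, wells with >/= 10 active electrodes. Acute 40-min exposure to 0.03-40 uM on DIV 13 or 15 rat cortical cultures, recorded at 37 C after 40-min baseline.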

The nature of experiment [14]: CCTE_Shafer_MEA_acute_per_network_burst_electrodes_number_mean: CCTE's Neural Acute Assay for Mean Number of Electrodes in a Network Burst, Shafer Lab (AID 2284021).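 Also: curves fitted for decreases only so hits reduce electrodes per burst.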 The method, boiled down:
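Rat primary cortical neurons on 48-well MEAs, DIV 13 or 15, were treated at 0.03-40 uM. Spikes were detected at 8x rms noise and recorded at 37 C. The mean electrodes per network burst in a 40 min exposure recording was expressed as percent change from a 40 min baseline.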

The nature of experiment [15]: CCTE_Shafer_MEA_acute_network_burst_percentage: CCTE's Neural Acute Assay for Percentage of Network Bursts, Shafer Lab (AID 2284022).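 Also: curves fitted for loss so actives lower network burst percentage.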 In outline:
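Rat primary cortical neuron networks on 48-well MEA plates, DIV 13 or 15, treated acutely with compound (0.03-40 uM, at least three wells). Percent of spikes within network bursts compared between 40-min recordings before and during exposure at 37 C, expressed as percent change.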

Experiment [16] can be described thus: CCTE_Shafer_MEA_acute_cross_correlation_area: CCTE's Neural Acute Assay for Area of Cross Correlation, Shafer Lab (AID 2284024).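 Also: curves fitted for loss of cross-correlation area so actives lower synchrony.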 The method, boiled down:
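Rat primary cortical neurons on 48-well MEA, DIV 13 or 15; compounds 0.03-40 uM. Baseline and post-exposure 40 min recordings at 37 C; percent change in area under pooled inter-electrode cross-correlation near zero lag, relative to DMSO.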

Experiment [17] can be described thus: CCTE_Shafer_MEA_acute_synchrony_index: CCTE's Neural Acute Assay for Synchrony, Shafer Lab (AID 2284027).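 Also: network synchrony index of spontaneous spiking in primary rat cortical neurons on MEAs; fitted for loss of signal so actives lower synchrony relative to DMSO.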 The method, boiled down:
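Rat cortical cultures, DIV 13/15; spikes detected at 8x rms noise, 300-5000 Hz band-pass. Compound 0.03-40 uM, ≥3 wells; 40-min pre- and post-exposure recordings, 37 C. Readout: % change in synchrony index; loss-of-signal fit vs DMSO.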

Experiment [18] in a line: CCTE_Shafer_MEA_acute_AB: CCTE's Alamar Blue Assay for Cytotoxicity in the Neural Acute Assay, Shafer Lab (AID 2284069; active = hit-call score of the fitted dose curve at least 0.9, where 1 is the maximum;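 also: active compounds lower the viability signal compared with DMSO wells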). In outline: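 Read-out: resazurin fluorescence (ex 544, em 590 nm) after CTB reagent at 1:6 dilution in fresh media. Cells: primary rat cortical neuron networks, DIV 13 or 15, chemically exposed on MEA plates; DMSO as negative control/baseline.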
(In general: Resazurin is reduced to fluorescent resorufin, in cell work by metabolically active cells.)

Experiment [19] deals with IYD (gene 389434). Nature of the experiment: CCTE_GLTED_hIYD: CCTE's human Iodotyrosine Deiodinase (xIYD) Inhibition Assay, Great Lakes Toxicology and Ecology Division (GLTED) Lab (AID 2284317; active = hit-call score of the fitted dose curve at least 0.9, where 1 is the maximum;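 also: cell-free human IYD enzyme made in baculovirus insect cells; iodide freed from monoiodotyrosine measured by cerium arsenite color change at 420 nm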). The method, boiled down:
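Cell-free; baculovirus/insect-cell hIYD + MIT substrate + chemical, 3 h. Dowex column cleanup, then Ce4+/As3+ Sandell-Kolthoff read at A420 nm. Triplicate plates; normalized to 3-nitro-L-tyrosine (positive) and DMSO/NaOH (solvent).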

Consider `c1cc[n+]2c(c1)-c1cccc[n+]1CC2`, for which the compound was called inactive in experiment [1], in experiment [4], in [5], in [6], in experiment [7] and in experiment [8]. In addition, the result in experiment [9], in experiment [10], in experiment [11], in experiment [12], in [13] and in [14] was inactive. Besides, the result in [15], in experiment [16], in experiment [17] and in experiment [18] was inactive. In addition, the AC50 in [2] is 22.8 µM (active); in experiment [3], 7.82 µM (active); in experiment [19], 11.4 µM (active).
